# According to the supplement of paper PMC11417369:
# The full ranking holds about 25,000 sequences; the median of “ln(normalized median fluorescence intensity)” is about 9.7, and the highest 2% start at about 11. The list comes from a sample in which the highest values are over-represented; it also holds similar and randomly drawn sequences.
# System: PfAP2-HC AP2 domain (GST-tagged)
# Assay: gcPBM binding intensity (ln(normalized median fluorescence intensity)); higher = stronger DNA binding
# Method in brief: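 Using an Agilent 4 × 180k array, primer-extended double-stranded 36-bp intergenic genomic probes and negative controls were exposed for 1 h to GST-fused P. falciparum DNA-binding domains expressed in E. coli. Binding was carried out in 1× PBS with 1% milk, 0.2 mg/ml BSA, 0.5% salmon testes DNA and 0.03% Triton X-100, and protein was detected with Alexa488 anti-GST antibody and a 488 nm scan. Binding intensity is the highest Masliner-normalised natural-log median intensity across replicate spots of either probe orientation.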
row,Sequence,gcPBM binding intensity (ln)
1,AAAATTAAAACCTACACACACATTTAAAAAAAAAAA [CACACA_site3068],10.1
2,ATATATCTATATAGAAATGTATATATATATATGTGT [TGCATGCA_negctrl_site349],9.77
3,GATAACATAATATGTTGTACATAAAAATTTTTATCA [XGTACX_site1969],9.62
4,TATAAAAAAAAAAAAAAAAAAAAAAATATATATATA [CACACA_negctrl_site817],9.34
5,AAAAAAACAGAAAACACACAAATTATCTTATAATTA [CACACA_site6282],9.8
6,ACAATATGCAAAAAGTGTACACATTCATTTATATAA [XGTACX_site1061],10.1
7,TATTAAACTGGACACACACACACACCCATATATAAA [CACACA_site4579],11.2
8,ACATCAAGCGGACACACACACACACCGACAGACACA [CACACA_site4361],10.9
9,AAAACACGCGGACACACACACACACGCCCACATATA [CACACA_site7105],10.6
10,ATTATTTACCACAACACACAAATATTTACCAATCAT [CACACA_site5472],10.5
11,AAGGCAAACAAACACACACACATATATACATATATA [CACACA_site2122],10.4
12,AGAAAAAAACAACATGCACACGCACCCACAAAAAAA [CACACA_site7908],10.4
13,AACTTTGGCAAACACACACACACACCCACACCCACA [CACACA_site588],10.5
14,CACAGACACGGACACACACACACACCCATATATATA [CACACA_site4354],11.3
15,ATAAAAATGGTGTTAACACACACATATATATATATA [CACACA_site8089],9.83
16,TACACGCAGAAACACACACACACACCCATATATATA [CACACA_site637],11.4
17,AAAAATTCCAGACACACACACACATATAAATAAATA [CACACA_site1232],11.1
18,ATATAACAGAAACACACACACATATATATATATTAT [CACACA_site4140],11.3
19,CCCTTTTTTTTTTAATGTACATATAATTATATATTT [XGTACX_site8568],9.88

row,Sequence,gcPBM binding intensity (ln)
1,AGAAAGAAAGAATACACACACACATATATATATATC [CACACA_site3744],11.5
2,GAAAATAAAAAATATGAACACACATATATAACAAAA [CACACA_site7975],10.5
3,TATTATTTGAGTAGTTGTACTCATTAATATATAAAA [XGTACX_site3468],9.35
4,TATATTATTCATTAAGCACACATTATTTTTATAATA [CACACA_site6056],9.69
5,AACATACATAAACACACACACACACCCACACCCACA [CACACA_site8058],10.8
6,TTTTAATTAGTACAAACACACATATACACCCAAAAA [CACACA_site5422],10
7,TTTATTTTTATGGTCACACATATTTTTAAAACTATA [CACACA_site4372],9.77
8,ATATATATATATATGTGTACATATATATATCATATG [XGTACX_site3126],9.68
9,AAGTAAAAAAATAGCACACACACAAAAACACCCACA [CACACA_site1291],10.8
10,TATATATACAGACACATACACACAAATAAAAAAACA [CACACA_site3413],10.3
11,TTTTAAGAAAAAAAATGTACACATGAAAATAGTGAA [XGTACX_site5898],9.5
12,CACTAAAAGAAACACACACACACACCCATATATATA [CACACA_site4151],11
13,AATAAACATAAATAAAAATTATAAAATATATATATG [CACACA_negctrl_site1709],9.75
14,TATCCATATTTGTTCACACACACACCCATTTATATA [CACACA_site3571],11
15,AAAAAAAAAAAAAACACACACAACACCCATACCTTA [CACACA_site3621],11.2
16,TTTTTGTAATGACACACACACAAACAGAAAAAATAA [CACACA_site7062],10.2
17,TATAACTTTTTTAATACACACAAATATTTATTTATA [CACACA_site7425],9.61
18,AATACACGCAAACACACACACACACCCACATATATA [CACACA_site638],10.8
19,ATGGGACAGATATATACACACATATAAATATAAATA [CACACA_site6684],10

row,Sequence,gcPBM binding intensity (ln)
1,ATAATAAGCAAACACACACACACAAAAAAAAAAAAA [CACACA_site720],11.6
2,ACACAAAAATAGTTTTTTATATTGTTAACCTTATAT [XGTACX_negctrl_site123],9.71
3,AGAGAATAAATATAAAGTACATATATAAATATATAT [XGTACX_site5055],9.7
4,TATGTGTATTTATTTGCATGTTGGTTGTATTTTTTC [TGCATGCA_site479],10.4
5,TTTTACTAAATATATACACACATTATACAGATATAT [CACACA_site5765],9.86
6,AAAAAAAAAAAAAAAACACACATATATATATATATA [CACACA_site2436],10.4
7,AAAAAAAAAAAAAAAACACACACATATATATAATAT [CACACA_site9038],10.3
8,CAAAATAATATATATACACACACACCGATATATATA [CACACA_site8082],10.8
9,CCTTTAAGCAAAAACACACACACATATATATATATA [CACACA_site348],10
10,CATTTACATGCCAACATGCACTGAACAATCTTTATA [GTGCAC_site9797],9.68
11,ATCAAAAGAAAACACACACACATACATATATATATA [CACACA_site3795],11.1
12,TATTTGTAAAAATTGTGTACTTAGAAAATTCCAAAA [XGTACX_site6007],9.22
13,AATAAATATATATACACACCCATATATATATATATA [CACACA_site2595],9.63
14,TTGTTAGAGTATATTGAAAGGATAACCTTTTTTTAT [XGTACX_negctrl_site122],9.43
15,AAATATATTTCACGCACACACACCCCAAATAAATTT [CACACA_site3820],11.2
16,AATTTAACCACTAAAAGTACACACATATATACATAT [XGTACX_site8352],10.1
17,AATACATACGGACACACACACACATATATATATATA [CACACA_site5884],11.6
18,CACACCCACCAACACACACACACACCCACCCATATA [CACACA_site366],11
19,AACAATGTTGTACATACACACACACTAATAAAAAAT [CACACA_site8758],10.3
